NOD2-RIPK2 inh: inhibitors of human NOD2-RIPK2 interaction | O43353 | CHO BLA complementation NOD2-RIPK2, CCF4 ratio | inhibition, % at 4.98 µM | 0.38% of 360,000 active | AID 624267; in the data active = inhibition above about 21%
TLR4-MyD88 BLA: TLR4-MyD88 interaction inhibition in cells; HeLa CL3-4 TLR4/MyD88 BLA complementation, FRET ratio; O00206+Q99836; 0.18% of 200,000 active; inhibition, % at 8.4 µM; in the data active = inhibition above about 25%
PRMT1 inh: inhibitors of human PRMT1; Q99873; recombinant PRMT1, activity-based probe fluorescence polarization; AID 652257; inhibition, % at 2.79 µM; 1.3% of 370,000 active;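 active = inhibition above about 21% made by adding two undisclosed values, limit read from the data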
ABHD5-PLIN5 inh: blocks binding of human ABHD5 to perilipin-5; inhibition, % at 4 µM; Q00G26+Q8WTS1; 0.78% of 360,000 active; Split G. princeps luciferase complementation, luminescence, 4 h;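 active = inhibition above the mean inhibition across every tested compound plus 3 SD, cut at about 22% in these data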
rCAG binder: r(CAG) repeat RNA binding; TO-PRO-1 dye displacement fluorescence; inhibition, % at 3 µM; 1.3% of 370,000 active; AID 651821;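 active = inhibition above the plate cutoff, the mean of all test compounds on that plate plus 3 SD, cut at about 35% in these data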;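 also: higher means more dye released from RNA so lower well fluorescence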
TLR9-MyD88 inh: inhibitors of human TLR9-MyD88 binding. Q9NR96+Q99836. inhibition, % at 4.98 µM. CHO BLA complementation TLR9-MyD88, CCF4 FRET ratio. 0.21% of 340,000 active;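 active = inhibition above the mean over all tested compounds plus 3 SD, cut at about 21% in these data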
rCAG binder conf: r(CAG) RNA repeat binding, confirmation. AID 652065. inhibition, % at 3 µM. TO-PRO-1 dye displacement fluorescence. 70% of 4,300 active. shares compounds with rCAG binder;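 active = inhibition above a per-plate cutoff, the mean inhibition of sample wells plus 3 SD, cut at about 35% in these data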;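 also: loss of TO-PRO-1 fluorescence as compound displaces dye from 1x1 AA loop RNA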
dCAG dye counter: DNA CAG dye complex inhibition counter-screen | d(CAG) DNA oligo TO-PRO-1 dye displacement, fluorescence | 94% of 4,300 active | inhibition, % at 3 µM | shares compounds with rCAG binder;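 active = inhibition above its plate's cutoff, the mean test-well inhibition plus 3 SD, cut at about 4.8% in these data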;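 also: hits displace the dye from DNA and so lower well fluorescence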
dCAG dye DR: counter-screen for rCAG binders: inhibitors of DNA CAG TO-PRO-1 complex | DNA CAG/GTC duplex TO-PRO-1 dye displacement fluorescence | 20% of 250 active | shares compounds with rCAG binder | IC50, µM; in the data active = IC50 below about 10 µM
Large screens that a line does not name were inactive (follow-up assays come after a bar, where shown). In the library only some 3.3% were active in any assay of this set; here they are far more common.

CCCOc1cccc(C2C(C(=O)c3cc4ccccc4o3)=C(O)C(=O)N2c2cc(C)on2)c1 (stereo not given)	rCAG binder 43.5 (no result: TLR4-MyD88 BLA) | rCAG binder conf 76.6 | dCAG dye counter 35.8
Cc1ccccc1OCC(=O)Nc1nnc(COc2ccccc2)s1	none (no result: TLR4-MyD88 BLA)
CCC[C@H]1[C@@H](OC(=O)NCc2ccco2)CC[C@@]23CCCN2C(=O)CCC[C@@H]13	none (no result: NOD2-RIPK2 inh, TLR4-MyD88 BLA, ABHD5-PLIN5 inh, rCAG binder, TLR9-MyD88 inh)
Cc1sc2nc(SCC(=O)c3ccc(O)c(O)c3)n(C)c(=O)c2c1C	rCAG binder 49 (no result: NOD2-RIPK2 inh, TLR4-MyD88 BLA, ABHD5-PLIN5 inh, TLR9-MyD88 inh) | rCAG binder conf 50 | dCAG dye counter 25
O=C(O)Cc1ccc(N=Nc2c(O)c(C(=O)O)cc3ccccc23)cc1	rCAG binder 87 (no result: TLR4-MyD88 BLA) | rCAG binder conf 58 | dCAG dye counter 23
COC(=O)c1ccc(C(=O)OC)c(NC(=O)Cc2cccs2)c1	rCAG binder 39 (no result: TLR4-MyD88 BLA) | rCAG binder conf inactive | dCAG dye counter 17
Cc1cc(SCC(=O)NCC(c2cccs2)N2CCOCC2)c(C)cc1Br (stereo not given)	none (no result: TLR4-MyD88 BLA)
COc1cc(/C=C2\SC(=S)N(CC(=O)O)C2=O)ccc1OC(=O)c1ccco1	rCAG binder 46 (no result: TLR4-MyD88 BLA) | rCAG binder conf 45 | dCAG dye counter 13
N#Cc1ccc(NC(=O)OC2CC3CC2[C@H]2CCCCN2C3)cc1 (stereo not given in full)	none (no result: NOD2-RIPK2 inh, TLR4-MyD88 BLA, ABHD5-PLIN5 inh, TLR9-MyD88 inh)
COC(=O)c1sc(SC)c(S(=O)(=O)C(C)C)c1N/N=C(\C#N)C(=O)c1ccccc1	rCAG binder 52 (no result: TLR4-MyD88 BLA) | rCAG binder conf 71 | dCAG dye counter 22 | dCAG dye DR 4.3
COc1ccccc1NS(=O)(=O)c1cc(C(=O)Nc2ccc(S(=O)(=O)Nc3onc(C)c3C)cc2)ccc1C	rCAG binder 70 (no result: TLR4-MyD88 BLA) | rCAG binder conf 78 | dCAG dye counter 30 | dCAG dye DR inactive
NS(=O)(=O)c1ccc(N/N=C/c2cn(-c3ccccc3)nc2-c2cccs2)cc1	rCAG binder 36 | rCAG binder conf inactive | dCAG dye counter 15
CCCc1cc(=O)[nH]c2nnc(SCC(=O)Nc3cc(C)on3)n12	none (no result: TLR4-MyD88 BLA)
O=C(NCC(=O)N1CCCCCCC1)c1ccc(Cl)c(Cl)c1	none (no result: TLR4-MyD88 BLA)
CCOc1ccc(C2C(C(=O)c3ccc(C)o3)=C(O)C(=O)N2c2nc(C)c(C(=O)OC)s2)cc1 (stereo not given)	none (no result: TLR4-MyD88 BLA)
CCc1ccc2[nH]c(=O)c(CN(Cc3ccccc3)Cc3nnnn3Cc3ccco3)cc2c1	none
COc1ccc(N2CCN(C(c3ccc4ncccc4c3)c3nnnn3C(C)C)CC2)cc1 (stereo not given)	none (no result: TLR4-MyD88 BLA)
COc1ccc2oc(/C=C/N(C)C)c(C(=O)c3ccc(Cl)cc3)c2c1	rCAG binder 40 | rCAG binder conf inactive | dCAG dye counter 9.7
N=C1/C(=C\c2ccc(SCc3ccccc3)o2)C(=O)N=C2SC=NN12	none
CCCCOC(=O)Nc1ccc(S(=O)(=O)Nn2cnnc2)cc1	none
Cc1ccc(NC(=O)c2ccccc2NS(=O)(=O)c2ccc(Cl)s2)cc1S(=O)(=O)N1CCOCC1	rCAG binder 87 | rCAG binder conf 90 | dCAG dye counter 69
COc1cc(C2Nc3cccc4cccc(c34)N2)ccc1O	rCAG binder 53 (no result: TLR4-MyD88 BLA) | rCAG binder conf 48 | dCAG dye counter 26
O=C(NCC1CCCO1)c1sc(=S)n2c1[nH]c(=O)c1ccc(C(=O)N3CCCCC3)cc12 (stereo not given)	rCAG binder 81 | rCAG binder conf 84 | dCAG dye counter 40
O=C(CNC(=O)/C=C/c1ccco1)N=Nc1c(O)[nH]c2ccccc12	rCAG binder 34.8 (no result: TLR4-MyD88 BLA) | rCAG binder conf 40.2 | dCAG dye counter 16.8
CN1CCN(S(=O)(=O)c2cccc(C(=O)NCCOc3ccccc3F)c2)CC1	none (no result: TLR4-MyD88 BLA)
O=C(O)c1ccc(Cl)c(S(=O)(=O)Nc2ccccc2C(=O)Nc2ccc(Cl)cc2)c1	rCAG binder 45.4 (no result: TLR4-MyD88 BLA) | rCAG binder conf 46.3 | dCAG dye counter 17.1
